What all share (experiment): NCI-60 one-dose screen, 48 h (100 = growth as untreated, 0 = no growth, -100 = all killed)
Common to all, as to details: 10 µM unless noted

Experiment [1] relates to SK-MEL-2 melanoma.
In experiment [2] the test system is SN12C renal.
Experiment [3] concerns UO-31 renal.
Experiment [4] has as its system TK-10 renal.
Experiment [5] has as its system ACHN renal.
The test system of experiment [6] is A498 renal.
Experiment [7] relates to CCRF-CEM leukemia.
For experiment [8], the system named is MOLT-4 leukemia.
Experiment [9] deals with CAKI-1 renal.
Experiment [10] concerns EKVX NSCLC.

Molecules are shown by their SMILES. This is part of a sample that, as a whole, favours compounds with a hit. Of some 83,000 tested, about 20% had one in any assay.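 Method: cells in 96-well plates; compound added at one concentration; 48 h incubation; percent growth measured; values under 10 scored active.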 Values without a mark were called inactive. Active and inactive are the calls of the source.

For `CC(C)=CCC/C(C)=C/CC/C(C)=C/CC/C(C)=C/CSC[C@H](NC(=O)CCCCCN1CCN(C)CC1)C(=O)NC1CCCCC1`, the growth in [1] is 97.6%; in [2], 97.7%; in experiment [3], 67.3%; in experiment [4], 111%; in [5] it was 83.4%; in experiment [6], 92.9%. Also, the values for the growth in experiment [7] and in experiment [8] were 17.4% and 45.2%, respectively.
Turning to `C#Cc1cc2c(N)c(C(=O)c3cc(OC)c(OC)c(OC)c3)[nH]c2cc1OC`, the growth was 15.6% in experiment [1]; 67.9% in [2]; 35.7% in [3]; 58.6% in [4]; 35.7% in experiment [5]; -19.1% (active) in [6]. Besides, the results for the growth in [7] and in experiment [8] were 16% and 32%, respectively.
Take `O=C1C=C(C(O)c2ccc(O)cc2)C(=O)c2ccccc21` (configuration not stated): the growth was 109% in experiment [1]; 107% in [2]; 69.2% in experiment [3]; 103% in experiment [4]; 92.7% in experiment [5]; 104% in [6]. Further, in [8], the growth is 84.8%.
With `O=c1c(CNc2ccc(S(=O)(=O)Nc3ncccn3)cc2)coc2ccccc12`, the growth is 95.9% in experiment [1]; 74.9% in experiment [3]; 106% in experiment [4]; 89.9% in [5]; 130% in experiment [9]; 102% in [6].
On to `Nc1c(C(=O)Nc2cccc3ccccc23)sc2nc3c(cc12)CCCC3`, for which the growth in experiment [10] was 66.4%; in experiment [2], 34.3%; in [3] it was 42%; in experiment [4], 60.6%; in experiment [5] it was 44.7%; in [9], 44.9%. The growth in experiment [6] was 0.0449% (active); in experiment [7] it was 16.6%; in experiment [8], 20.7%.
Consider `C[C@@H]1CCCCCCCCC[C@H](O)C(=O)C[C@@H](SC[C@@H](O)C(=O)O)C(=O)O1`, for which the growth is 105% in [10]; 93.6% in [2]; 87.2% in experiment [3]; 95.2% in experiment [4]; 96.6% in [5]; 102% in [9]. The growth in [6] was 167%; in [7] it was 59.4%; in experiment [8], 70.2%.
Consider `C/C(Cc1ccc(Cl)cc1)=C(/c1ccc(Cl)cc1)c1ccc(OCCN2CCCC2)cc1`, for which the growth in experiment [10] is 91.2%; in [2], 81.6%; in experiment [3], 68.1%; in experiment [4] it was 96.1%; in experiment [5], 93.8%; in [9] it was 75.9%. Also, the figures for the growth in experiment [6], in [7] and in experiment [8] were 103%, 66% and 59.7%, respectively.
With `COc1cc(-c2nc(-c3ccccc3)c(-c3ccccc3)[nH]2)cc(OC)c1O`, the growth in experiment [1] was -39.7% (active); in experiment [2], 2.29% (active); in experiment [3] it was 5.85% (active); in experiment [4], 0.953% (active); in experiment [5] it was 15.2%; in experiment [6], 82.8%. In addition, the growth in [7] was -0.116% (active); in [8], 4.88% (active).
Regarding `C[N+](C)(CCCCCC[N+](C)(C)C1c2ccccc2-c2ccccc21)C1c2ccccc2-c2ccccc21`, the growth was 95.8% in [1]; 108% in experiment [2]; 89% in experiment [3]; 112% in [4]; 106% in experiment [5]; 106% in experiment [7]. The growth in experiment [8] is 90.1%.
Consider `CCCCCCCC(=O)SCC/C=C/[C@@H]1CC(=O)NCc2cccc(n2)CN(Cc2ccc3ccccc3c2)CC(=O)N[C@@H](C(C)C)C(=O)O1`, for which the growth in experiment [10] is 53.9%; in [2], 57.1%; in experiment [3] it was 36.4%; in [4], 21.6%; in experiment [5], 34.7%; in experiment [9] it was 35.8%. Besides, the growth in [6] was 0.931% (active); in experiment [7], 15.6%.
As to `CCCC(=O)N1CCCCC1CC` (configuration not stated), the growth was 109% in experiment [1]; 105% in experiment [2]; 108% in experiment [3]; 113% in [4]; 97.1% in [5]; 90.8% in [6]. In addition, the growth in experiment [7] is 95.3%; in experiment [8], 113%.
Regarding `N#CC1=C(N)Oc2ccc3ccccc3c2C1c1ccccc1Cl` (configuration not stated), the growth in [10] was 42.5%; in [2], 50%; in experiment [3], 48.9%; in [4], 118%; in [5], 49.9%; in experiment [9], 34.5%. For the same compound, the growth in experiment [6] was 40.1%; in experiment [7], 26.1%; in experiment [8] it was 26.7%.
`COc1ccc(-c2cc(=O)oc3ccc(Cl)cc23)cc1F`: the growth is 38.3% in experiment [10]; 30.6% in experiment [2]; 48.4% in [3]; 62.9% in experiment [4]; 34.8% in [5]; 27% in experiment [9]. For the same compound, the values for the growth in experiment [6], in experiment [7] and in [8] were 2.69% (active), 11.8% and 7.8% (active), respectively.
`O=C(O)c1cccc2c1-c1ccc(Cl)cc1C2`: the growth is 110% in experiment [10]; 105% in experiment [2]; 89.7% in [3]; 103% in [4]; 107% in experiment [5]; 86.5% in experiment [9]. The growth was 96.8% in experiment [6], 99.5% in [7] and 89.9% in experiment [8].
In the case of `c1ccc(C2Cc3ccccc3C2=NC2CCCCC2)cc1` (configuration not stated), the growth in [1] is 93.5%; in experiment [2], 101%; in experiment [3], 89.5%; in [4] it was 103%; in experiment [5] it was 97%; in experiment [6], 97.9%. Further, the growth was 94.8% in [7] and 102% in [8].

The values are drawn from PubChem BioAssay (NCI).
